Source: PubChem BioAssay
The list is not random: actives were taken first. Their share in the collection is about 12%.
UCHL1 inh – blocks human UCHL1 ubiquitin-rhodamine cleavage; P09936; purified UCHL1, Ub-rhodamine cleavage fluorescence; inhibition, % at 20 µM; actives 0.2% (n = 47,000)
USP17 block – blocks human USP17 ubiquitin-rhodamine cleavage | purified USP17, Ub-rhodamine cleavage fluorescence, 3 h | AID 1645855 | inhibition, % at 50 µM | A8MUK1 | actives 6.5% (n = 47,000)
USP30 block – inhibitors of human USP30 deubiquitinase; purified USP30, Ub-rhodamine cleavage fluorescence; inhibition, % at 25 µM; actives 5.3% (n = 47,000)
USP10 block – inhibitors of human USP10 deubiquitinase; Q14694; AID 1645856; inhibition, % at 20 µM; actives 1.1% (n = 47,000); purified USP10, Ub-rhodamine fluorescence, 60 min
USP7 inh – blocks human USP7 ubiquitin-rhodamine cleavage; purified USP7, Ub-rhodamine cleavage fluorescence; AID 1645854; inhibition, % at 20 µM; Q93009; actives 0.3% (n = 47,000)
USP8 inh – blocks human USP8 ubiquitin-rhodamine cleavage; actives 4.2% (n = 47,000); purified USP8, Ub-rhodamine cleavage fluorescence, 30 min; inhibition, % at 20 µM; P40818
Starred values were filed as active, the others as inactive. No stated cut-off is given here; in the data, active means inhibition above about 30%; inactive means the rest.

O=C(CN1CCOCC1)N1CCN(Cc2ccccc2)CC1 was read as UCHL1 inh -2, USP17 block 3, USP30 block 8, USP10 block -3, USP7 inh 3 and USP8 inh 4.
`Cc1sc(NC(=O)CN2CCCCC2)nc1-c1ccc2c(c1)CCN2C(=O)c1cccc(F)c1` gave UCHL1 inh 3, USP17 block 36*, USP30 block 0, USP10 block -1, USP7 inh -36 and USP8 inh -17.
COCCNC(=O)N1CCCN(C2CCN(Cc3ccc(F)cc3)C2=O)CC1 (centres undefined) was read as UCHL1 inh 3, USP17 block -2, USP30 block 16, USP10 block 0, USP7 inh 7 and USP8 inh -46.
Screening COc1ccccc1CC(=O)Nc1cnc(-c2ccccc2)nc1 returned UCHL1 inh 1, USP17 block -13, USP30 block -6, USP10 block 5 and USP8 inh -2.
`COc1ccc(CCC(=O)Nc2ccc3c(c2)Sc2ccccc2C(=O)N3C)cc1` gave UCHL1 inh 9, USP30 block 39*, USP10 block 6, USP7 inh 13 and USP8 inh 25.
COc1ccc(CC(=O)Nc2cc(N3CCCS3(=O)=O)ccc2C)cc1 was read as UCHL1 inh 3, USP17 block 20, USP30 block 25, USP10 block 0, USP7 inh -2 and USP8 inh 13.
c1ccc(-n2nnc(-c3noc(-c4cccnc4)n3)c2-c2ccncc2)cc1 was read as UCHL1 inh 1, USP17 block 16, USP30 block 54*, USP10 block -2, USP7 inh -3 and USP8 inh 20.
Screening Cn1cc(CN[C@H]2[C@H](O)[C@H](O)C[C@@H]2c2cncnc2)cn1 returned UCHL1 inh 0, USP17 block -29, USP30 block -35, USP10 block 0, USP7 inh -2 and USP8 inh 0.
`O=C(NCC1CC1)C1CCN(c2cnc(N3CCCCCC3)nc2)CC1` gave UCHL1 inh -6, USP17 block -27, USP10 block -2, USP7 inh -8 and USP8 inh -10.
COc1cccc(CNCc2nc(NCc3cccc(OC)c3)c3c(C)c(C)sc3n2)c1 was read as UCHL1 inh 8, USP17 block 16, USP30 block 42*, USP10 block 9, USP7 inh 13 and USP8 inh -35.
`COc1ccc(C(=O)NCCc2cccs2)cc1` gave UCHL1 inh 0, USP17 block -3, USP30 block 14, USP10 block 1 and USP8 inh 0.
Screening Cc1cccc(NC(=O)CSc2nnc(-c3n[nH]c4c3CCC4)n2N)c1 returned UCHL1 inh 3, USP17 block 63*, USP30 block 28, USP10 block 4, USP7 inh 3 and USP8 inh 8.
Screening O=C(CCc1nnc2n(Cc3ccccc3)c(=O)c3ccccc3n12)N1CCC(Cc2ccccc2)CC1 returned UCHL1 inh 5, USP17 block 14, USP30 block 38*, USP10 block 1, USP7 inh 5 and USP8 inh 17.
Screening Cc1occc1-c1nnc(SCC(=O)Nc2ccc3[nH]c(=O)[nH]c3c2)n1C returned UCHL1 inh -1, USP17 block 45*, USP30 block -14, USP10 block -2, USP7 inh -3 and USP8 inh -30.
COc1ccc(NC2=NC(c3cccnc3)n3c(nc(C)cc3=O)N2)cc1 (centres undefined) was read as UCHL1 inh -1, USP17 block -8, USP30 block -15, USP10 block -1, USP7 inh 0 and USP8 inh -3.
For CCCc1cc(C2CCCN2C(=O)c2cc(-c3ccco3)on2)no1 (centres undefined) the results were UCHL1 inh 3, USP17 block 47*, USP30 block -36, USP10 block -8, USP7 inh 0 and USP8 inh -10.
O=C(COc1cccc(Cl)c1)N1CCSc2ccccc21 was read as UCHL1 inh 7, USP17 block 25, USP30 block 36*, USP10 block 6, USP7 inh 3 and USP8 inh 24.
